PubChem BioAssay (NCI)
This is part of a sample that, as a whole, favours compounds with a hit. Of some 83,000 tested, about 20% had one in any assay.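 Percent growth is the endpoint: 0 to 100 indicates growth inhibition (40 means 60% inhibition), 0 means no net growth, and negative values indicate cell death.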 Active and inactive are the calls of the source. The calls were made as follows: active = growth percent below 10; inactive = the rest.

Assays:
Experiment in all cases: NCI-60 one-dose screen, 48 h (100 = growth as untreated, 0 = no growth, -100 = all killed)
[1] = test system: HCT-15 colon; conditions: 10 µM unless noted
[2] = test system: HT29 colon; conditions: 10 µM unless noted
[3] = test system: SNB-75 CNS; conditions: 10 µM unless noted
[4] = test system: SNB-19 CNS; conditions: 10 µM unless noted
[5] = test system: U251 CNS; conditions: 10 µM unless noted
[6] = test system: PC-3 prostate; conditions: 10 µM unless noted
[7] = test system: SK-MEL-5 melanoma; conditions: 10 µM unless noted
[8] = test system: UACC-62 melanoma; conditions: 10 µM unless noted
[9] = test system: LOX IMVI melanoma; conditions: 10 µM unless noted
[10] = test system: SK-MEL-28 melanoma; conditions: 10 µM unless noted
[11] = test system: SK-MEL-2 melanoma; conditions: 10 µM unless noted
[12] = test system: EKVX NSCLC; conditions: 10 µM unless noted
[13] = test system: SN12C renal; conditions: 10 µM unless noted
[14] = test system: UO-31 renal; conditions: 10 µM unless noted
[15] = test system: ACHN renal; conditions: 10 µM unless noted
[16] = test system: CAKI-1 renal; conditions: 10 µM unless noted
[17] = test system: A498 renal; conditions: 10 µM
[18] = test system: HL-60(TB) leukemia; conditions: 10 µM unless noted
[19] = test system: CCRF-CEM leukemia; conditions: 10 µM unless noted
[20] = test system: TK-10 renal; conditions: 10 µM unless noted

Measured: growth

COC(=O)[C@H](Cc1ccccc1)NNC(=O)c1csc([C@@H](C[C@H](C(C)C)N(C)C(=O)[C@@H](NC(=O)[C@H]2CCCCN2C)C2CC2)OC(C)=O)n1
active: [2] 4.57% | [5] 4.68% | [7] -42.3% | [17] -3.69% | [18] -55.4% | [19] -2.7%
inactive: [1] 13.9% | [3] 49.2% | [4] 65.2% | [6] 13.9% | [8] 33.7% | [9] 13.6% | [10] 48.3% | [11] 30.6% | [12] 29.9% | [13] 24.3% | [14] 42.8% | [15] 24.8% | [16] 21.4%

COC(=O)[C@@H](C)C[C@H](Cc1ccc(F)cc1)NC(=O)c1csc([C@@H](C[C@H](C(C)C)N(C)C(=O)[C@@H](NC(=O)[C@H]2CCCCN2C)C(C)C)OC(C)=O)n1
active: [2] 3.51% | [5] 6.95% | [7] -32.8% | [17] -3.94% | [18] -37.5%
inactive: [1] 15.6% | [3] 63.8% | [4] 36.6% | [6] 28.4% | [8] 42.2% | [9] 23.1% | [10] 58.9% | [11] 37.7% | [12] 48.7% | [13] 26.6% | [14] 47% | [20] 50.2% | [19] 12.3%

COC(=O)[C@@H](C)C[C@H](Cc1ccccc1)NC(=O)c1csc([C@@H](C[C@H](C(C)C)N(C)C(=O)[C@@H](NC(=O)[C@H]2CCCCN2C)C(C)C)OC(C)=O)n1
inactive: [1] 15% | [4] 65.6% | [8] 41.7% | [9] 14.2% | [10] 39.2% | [11] 16.3% | [12] 29.6% | [13] 23.3% | [14] 42% | [16] 12.8%
active: [2] 5.25% | [3] 5.98% | [5] -1.97% | [6] 7.77% | [7] -50.2% | [17] -7.32% | [18] -47.8% | [19] 0.404%

ClC1=C(Cl)C(Cl)(C2(Cl)C(Cl)=C(Cl)C(Cl)=C2Cl)C(Cl)=C1Cl
active: [1] -41.9% | [2] -64.2% | [5] -11.3% | [6] -8.81% | [7] -21.8% | [8] -18.6% | [9] -85.5% | [10] -18.1% | [12] 5.58% | [13] -25.2% | [14] -89.6% | [20] -91.3% | [18] -36.3% | [19] -57.6%
inactive: [3] 62% | [4] 10.5% | [11] 16.9% | [17] 67%

Cc1ccc(C(=O)NCCCOc2ccc(N3C(N)=NC(N)=NC3(C)C)cc2Cl)cc1S(=O)(=O)F
inactive: [1] 102% | [2] 59.4% | [3] 87.6% | [4] 72.2% | [5] 37.6% | [6] 28.5% | [7] 32.9% | [8] 30.1% | [9] 26.7% | [10] 104% | [11] 70.1% | [12] 79.3% | [13] 35.2% | [14] 105% | [20] 103% | [17] 118% | [18] 30.2% | [19] 55.1%

O=C1NC(=O)C(=Cc2cn(CCCCCCn3c4ccccc4c(=O)c4ccccc43)c3ccccc23)C(=O)N1
active: [17] -49.3%
inactive: [1] 75.1% | [2] 97.2% | [3] 94.5% | [4] 86% | [5] 90.4% | [6] 84% | [7] 90.5% | [8] 63.5% | [9] 83.8% | [10] 102% | [11] 94% | [12] 89.8% | [13] 91.1% | [14] 63.9% | [15] 101% | [16] 97.6% | [18] 78.7% | [19] 80.6%

COC(=O)[C@H](Cc1ccccc1)NC(=O)c1csc([C@@H](C[C@H](C(C)C)N(C)C(=O)[C@@H](NC(=O)[C@H]2CCCN2C)C2CC2)OC(C)=O)n1
inactive: [1] 18.7% | [3] 39.2% | [4] 59.5% | [5] 13.3% | [6] 13.2% | [7] 29.4% | [8] 38.2% | [9] 16.8% | [10] 51.4% | [11] 31.2% | [12] 33.4% | [13] 33% | [14] 41.1% | [15] 39.9% | [16] 36.8% | [17] 13.5%
active: [2] 8.98% | [18] -44.9% | [19] 4.07%

COC(=O)[C@@H](C)C[C@H](Cc1ccccc1)NC(=O)c1csc([C@@H](C[C@H](C(C)C)N(C)C(=O)[C@@H](NC(=O)[C@H]2CCCCN2C)c2ccc(F)cc2)OC(C)=O)n1
active: [2] 6.87% | [5] 4.87% | [7] -46.3% | [9] 7.62% | [17] -9.07% | [18] -42.6% | [19] 8.77%
inactive: [1] 15.5% | [3] 30.7% | [4] 74.8% | [6] 15.8% | [8] 40% | [10] 49.6% | [11] 30.2% | [12] 29.8% | [13] 15.4% | [14] 35.2% | [15] 19.4% | [16] 14%

CCCC(C)C1(CC)C(=O)NC(=O)N(C)C1=O (centres undefined)
inactive: [1] 107% | [2] 94.6% | [3] 98.8% | [4] 104% | [5] 92.1% | [6] 85.8% | [7] 89.1% | [8] 90.8% | [9] 98.6% | [10] 116% | [11] 85.4% | [12] 105% | [14] 82.3% | [20] 92.6% | [15] 107% | [16] 95.7% | [17] 91.8% | [18] 94.8% | [19] 93.9%

COC(=O)[C@H](Cc1ccccc1)NC(=O)c1csc([C@@H](C[C@H](C(C)C)N(C)C(=O)[C@@H](NC(=O)[C@H]2CCCCN2C)C2CC2)OC(C)=O)n1
inactive: [1] 13.1% | [3] 34.3% | [4] 69.6% | [6] 11.3% | [8] 36.3% | [9] 14.7% | [10] 44.7% | [11] 15.3% | [12] 29.9% | [13] 21.6% | [14] 35.9% | [15] 28.9% | [16] 24.1%
active: [2] 5.33% | [5] -5.23% | [7] -1.17% | [18] -43.1% | [19] 2.68%

COC(=O)[C@@H](C)C[C@H](Cc1ccccc1)NC(=O)c1csc([C@@H](C[C@H](C(C)C)N(C)C(=O)[C@@H](NC(=O)[C@H]2CCCN2C)C2CC2)OC(C)=O)n1
inactive: [1] 18.3% | [3] 28.9% | [4] 75.6% | [8] 41.2% | [9] 15% | [10] 56.4% | [11] 35.8% | [12] 31.1% | [13] 25.2% | [14] 48.2% | [15] 20.8% | [16] 12.7%
active: [2] 6.25% | [5] 8.67% | [6] 8.37% | [7] -52.1% | [18] -36.8% | [19] 6.07%

O=C(O)CNC(=O)C(Cl)(Cl)Cl
inactive: [1] 96% | [2] 97.1% | [3] 85.1% | [4] 100% | [5] 84.8% | [6] 91.6% | [7] 99% | [8] 102% | [9] 99% | [10] 96.6% | [11] 111% | [13] 100% | [14] 87.6% | [20] 95.6% | [15] 92.7% | [16] 89.1% | [17] 96.2%

O=[N+]([O-])c1cc([N+](=O)[O-])c(Nn2c3ccccc3c3ccccc32)c([N+](=O)[O-])c1
inactive: [4] 25.8% | [10] 11.9%
active: [1] 2.82% | [2] -4.7% | [3] -19.7% | [5] 8.04% | [6] -10.5% | [7] -75.9% | [8] -16.7% | [9] 7.47% | [11] -50.4% | [12] 6.19% | [13] 5.01% | [14] -3.91% | [20] 0.75% | [17] -43.2% | [18] -30.3% | [19] -0.784%

CC[C@H](C)[C@H](NC(=O)c1ccccn1)C(=O)N(C)[C@H](C[C@@H](OC(C)=O)c1nc(C(=O)N[C@@H](Cc2ccccc2)C[C@H](C)C(=O)OC)cs1)C(C)C
inactive: [1] 13.5% | [4] 52.4% | [5] 16.1% | [6] 24.5% | [8] 13.1% | [9] 29.1% | [10] 53.2% | [12] 30.3% | [13] 46.9% | [14] 42.2% | [15] 40.2%
active: [2] 2.48% | [3] 5.57% | [7] -22.6% | [11] -8.78% | [17] -5.19% | [18] -21.2% | [19] 7.71%

CCC(O)(CN)c1ccccc1 (centres undefined)
inactive: [1] 103% | [2] 95.6% | [3] 93.5% | [4] 106% | [5] 93.6% | [6] 87.5% | [7] 98.9% | [8] 100% | [9] 105% | [10] 115% | [11] 97.7% | [12] 98.3% | [14] 89.7% | [20] 101% | [15] 105% | [16] 96.3% | [17] 86.7% | [18] 101% | [19] 90.1%

CC1=C([Te]c2ccc(O)cc2)C(=O)c2ccccc2C1=O
active: [2] 1.03% | [3] -3.63% | [6] 5.85% | [7] -94.6% | [8] 5.4% | [9] 5.05% | [10] -12.4% | [12] -57% | [15] 5.62% | [16] -93.3% | [17] -25.8% | [18] -38% | [19] -13.4%
inactive: [1] 13.6% | [4] 12.3% | [5] 10% | [11] 31.2% | [13] 11.5% | [20] 36.1%
